# PubChem BioAssay (NCATS)
# Unmarked numbers belong to inactive results. Results filed as inconclusive are left out. Where a call stands in place of a potency, no number is given. Activity calls are given as the source filed them. Calls come from the whole dose curve; as a rule, active = well fitted curve in the direction sought with a large enough effect; inconclusive = small, poorly fitted or top-dose-only effect, or another doubt; inactive = no such curve, though single readings can be large; an effect the other way counts as inactive or inconclusive.
# Columns and labels:
# [1] = test system: Zika virus NS2B-NS3 protease (linked construct); test: Primary screen NINDS Rhodamine qHTS for Zika virus inhibitors (AID 1347160); note: nearly all actives have a fitted effect of over 55% in size
# Summary of the method: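 Kinetic fluorescence (Ex 480 nm, Em 540 nm) over 15 min with 1.5 microM Rhodamine110 peptide and 25 nM linked protease.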
# [2] = biological target: Calcium and integrin-binding protein 1 (Homo sapiens) (UniProt Q99828); test: Primary qHTS for Identification of Calcium Integrin Binding Protein 1 (CIB1) Competitor (AID 1508620);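 note: GST tagged CIB1 binding a fluorescein labelled alphaIIb integrin peptide tracer; top concentration of the series differs between compounds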
# Sequence of Calcium and integrin-binding protein 1 (Homo sapiens) (Q99828 whole entry, looked up): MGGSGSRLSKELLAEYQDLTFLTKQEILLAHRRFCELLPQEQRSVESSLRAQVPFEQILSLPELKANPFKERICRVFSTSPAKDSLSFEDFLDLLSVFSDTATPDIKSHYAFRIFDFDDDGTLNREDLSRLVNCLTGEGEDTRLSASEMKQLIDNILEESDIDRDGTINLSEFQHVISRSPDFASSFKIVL
# Summary of the method: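 Fluorescence polarization competition: CIB1-GST (1 uM final) preincubated with compound 15 min at room temperature, then FITC-labeled alphaIIb peptide (100 nM final) added for another 15 min. Polarization read at Ex 480/Em 540.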
# [3] = biological target: Glutathione peroxidase 1 (Homo sapiens) (UniProt P07203); test: Primary qHTS Assay for Inhibitors of Recombinant Selenoprotein Glutathione Peroxidase 1 (GPX1) (AID 1845191); note: nearly all actives have a fitted effect of over 65% in size
# Sequence of Glutathione peroxidase 1 (Homo sapiens) (P07203 whole entry, looked up): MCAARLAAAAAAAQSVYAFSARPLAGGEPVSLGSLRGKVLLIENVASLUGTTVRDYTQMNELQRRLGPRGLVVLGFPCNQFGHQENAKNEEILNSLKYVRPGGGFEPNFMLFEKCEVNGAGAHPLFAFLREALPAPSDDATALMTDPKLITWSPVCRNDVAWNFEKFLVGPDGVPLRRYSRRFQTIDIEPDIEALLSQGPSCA
# Summary of the method: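 Recombinant GPX1 (10 nM final) was preincubated with compound for 30 min at room temperature, then reacted with 1 mM GSH, 0.5 mM CHP, 0.5 mM NADPH and 100 nM glutathione reductase; NADPH fluorescence (340/450 nm) was read at 0 and 15 min.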
# [4] = biological target: Phospholipid hydroperoxide glutathione peroxidase GPX4 (Homo sapiens) (UniProt P36969); test: Primary qHTS Assay for Inhibitors of Recombinant Selenoprotein Glutathione Peroxidase 4 (GPX4) (AID 1845192); note: nearly all actives have a fitted effect of over 65% in size
# Sequence of Phospholipid hydroperoxide glutathione peroxidase GPX4 (Homo sapiens) (P36969 whole entry, looked up): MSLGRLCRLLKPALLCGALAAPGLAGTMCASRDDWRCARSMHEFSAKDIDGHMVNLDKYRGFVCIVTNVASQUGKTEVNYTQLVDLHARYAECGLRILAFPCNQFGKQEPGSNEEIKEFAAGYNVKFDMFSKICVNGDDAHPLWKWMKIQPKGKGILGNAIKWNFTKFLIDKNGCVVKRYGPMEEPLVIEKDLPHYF
# Summary of the method: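 GR-coupled readout: 100 nM GR, 1 mM GSH, 0.5 mM NADPH; NADPH fluorescence (ex 340/em 450 nm) read at t=0 and after 15 min RT. GPX4 200 nM, preincubated 30 min with compound; substrate 0.5 mM CHP.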
# [5] = biological target: Luciferin 4-monooxygenase (Photinus pyralis) (UniProt P08659); test: Primary firefly luciferase (FLuc) qHTS assay for identification of artifact compounds. (AID 1845220); settings: outcome: dose series up to 54.1 µM unless noted; note: nearly all actives have a fitted effect of over 60% in size
# Summary of the method: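 Reaction readout was CCD-imaged luminescence, taken 5 min after adding 10 nM purified firefly enzyme to compound-treated wells holding 10 uM luciferin and ATP in pH 7.6 buffer.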
# [6] = Primary fluorescence-based thiol-reactive (MSTI) qHTS assay for identification of artifact compounds. (AID 1845221);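 note: thiol-reactive compounds lower the probe fluorescence signal; nearly all actives have a fitted effect of over 65% in size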
# Summary of the method: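 First, 4 uM MSTI in 2% DMSO/PBS pH 7.4 was dispensed; next, compounds were added; then plates sat 1 h at room temperature without light. Finally, emission at 598 nm was recorded.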
# [7] = test system: Nanoluciferase (engineered Oplophorus gracilirostris luciferase); test: Primary Nanoluciferase (NLuc) qHTS assay for identification of artifact compounds. (AID 1845222);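 note: NLuc secreted into diluted conditioned medium of S16 cells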
# Summary of the method: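 Concentration-response data were obtained by luminescence after 5 min with Nano-Glo substrate at 1:100. The enzyme was diluted S16 NLuc-expressing cell medium, preincubated with compound for 15 min at RT. Curves were fitted with a 4-parameter Hill model.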
# [8] = Primary redox qHTS assay for identification of artifact compounds. (AID 1845223)
# Summary of the method: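 Amplex Red (25 uM) and HRP (250 mU/mL) in HBSS, with compounds for 15 min, then 250 uM DTT for 30 min, room temperature, dark. Fluorescence 525/598 nm read; normalized to DMSO and 10 uM DA3003; Hill fit.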
# [9] = test system: HaCat; test: Cytotoxic Profiling of Annotated Libraries Using Quantitative High-Throughput Screening (AID 1296008); settings: Five cell lines viability, CellTiter-Glo ATP luminescence, 48-72 h; max response: hits give low values; note: nearly all actives have a fitted effect of over 60% in size; note: potency is the fitted concentration of half-maximal effect
# Summary of the method: (§1)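 Compounds were pin-transferred onto cells and incubated 48 or 72 hr at 37 degree Celsius, 95% humidity. CellTiter-Glo was added, plates sat 10 min at room temperature, then ATP-coupled luminescence was imaged as the viability read-out.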
# [10] = test system: NIH3T3; test: as above; settings: Five cell lines viability, CellTiter-Glo ATP luminescence, 48-72 h; max response: hits give low values
# Summary of the method: as §1
# [11] = test system: C33A; test: Primary qHTS to identify gynecologic anti-cancer compounds using libraries of approved drugs and bioactive compounds (AID 1345084); settings: Gynecologic cancer cell panel viability, ATPlite luminescence, 48 h; series mostly up to 57.5 µM; note: nearly all actives have a fitted effect of over 55% in size; note: potency is the fitted concentration of half-maximal effect
# Summary of the method: (§2)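 48 h compound exposure at 37 C, 5% CO2; five-point qHTS. ATPlite luminescence readout of cell ATP.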
# [12] = test system: CAOV3; test: as above; settings: Gynecologic cancer cell panel viability, ATPlite luminescence, 48 h; series mostly up to 57.5 µM
# Summary of the method: as §2
# [13] = test system: CASKI; test: as above; settings: Gynecologic cancer cell panel viability, ATPlite luminescence, 48 h; series mostly up to 57.5 µM
# Summary of the method: as §2
# [14] = test system: Es-2; test: as above; settings: Gynecologic cancer cell panel viability, ATPlite luminescence, 48 h; series mostly up to 57.5 µM
# Summary of the method: as §2
# [15] = test system: Hek293T; test: as above; settings: Gynecologic cancer cell panel viability, ATPlite luminescence, 48 h, control line for the selectivity index; series mostly up to 57.5 µM
# Summary of the method: as §2
# [16] = test system: JEG-3; test: as above; settings: Gynecologic cancer cell panel viability, ATPlite luminescence, 48 h; series mostly up to 57.5 µM
# Summary of the method: as §2
# [17] = test system: OV90; test: as above; settings: Gynecologic cancer cell panel viability, ATPlite luminescence, 48 h; series mostly up to 57.5 µM
# Summary of the method: as §2
# [18] = test system: PA-1; test: as above; settings: Gynecologic cancer cell panel viability, ATPlite luminescence, 48 h; series mostly up to 57.5 µM
# Summary of the method: as §2
# [19] = test system: Tov-21-G; test: as above; settings: Gynecologic cancer cell panel viability, ATPlite luminescence, 48 h; series mostly up to 57.5 µM
# Summary of the method: as §2
# [20] = test system: Tov112D; test: as above; settings: Gynecologic cancer cell panel viability, ATPlite luminescence, 48 h; series mostly up to 57.5 µM
# Summary of the method: as §2
structure (smiles),measurement,setting,value
c1ccc(C2(c3ccccc3)OC[C@@H]([C@H]3CCCCN3)O2)cc1,Potency,[1],inactive
same,Potency,[2],inactive
same,Potency,[3],inactive
same,Potency,[4],inactive
same,outcome,[5],inactive
same,Potency,[6],inactive
same,Potency,[7],inactive
same,Potency,[8],inactive
same,max response,[9],4.38%
same,max response,[10],0.771%
same,Potency,[11],inactive
same,Potency,[12],inactive
same,Potency,[13],inactive
same,Potency,[14],inactive
same,Potency,[15],inactive
same,Potency,[16],inactive
same,Potency,[17],inactive
same,Potency,[18],inactive
same,Potency,[19],inactive
same,Potency,[20],inactive
O=C(N1CCCCC1Cc1ccccc1)n1cc(-c2ccc(-c3ccccc3)cc2)nn1 (stereo unspecified),Potency,[1],inactive
same,Potency,[2],inactive
same,Potency,[3],inactive
same,Potency,[4],inactive
same,outcome,[5],inactive
same,Potency,[6],inactive
same,Potency,[7],inactive
same,Potency,[8],inactive
same,outcome,[9],inactive
same,outcome,[10],inactive
same,Potency,[11],inactive
same,Potency,[12],inactive
same,Potency,[13],inactive
same,Potency,[14],inactive
same,Potency,[15],inactive
same,Potency,[16],inactive
same,Potency,[17],inactive
same,Potency,[18],inactive
same,Potency,[19],inactive
same,Potency,[20],inactive
CCC1CN2CCC3(C(=O)Nc4cccc(O)c43)C2CC1/C(=C/OC)C(=O)OC (stereo unspecified),Potency,[1],inactive
same,Potency,[3],inactive
same,Potency,[4],inactive
same,Potency,[6],inactive
same,Potency,[7],inactive
same,Potency,[8],inactive
same,outcome,[9],inactive
same,max response,[10],4.67%
same,Potency,[11],inactive
same,Potency,[12],inactive
same,Potency,[13],inactive
same,Potency,[14],inactive
same,Potency,[15],inactive
same,Potency,[16],inactive
same,Potency,[17],inactive
same,Potency,[18],inactive
same,Potency,[19],inactive
same,Potency,[20],inactive
C=C1CC[C@H]2[C@@H](/C=C(\C)C(=O)[C@@]3(OC(C)=O)C[C@H](C)[C@H](OC(=O)c4ccccc4)[C@@H]3[C@H]1OC(C)=O)C2(C)C,Potency,[1],inactive
same,Potency,[2],inactive
same,Potency,[3],inactive
same,outcome,[5],inactive
same,Potency,[6],inactive
same,Potency,[7],inactive
same,max response,[9],-1.11%
same,max response,[10],-4.22%
same,Potency,[11],inactive
same,Potency,[12],inactive
same,Potency,[13],inactive
same,Potency,[14],inactive
same,Potency,[15],inactive
same,Potency,[16],inactive
same,Potency,[17],inactive
same,Potency,[18],inactive
same,Potency,[19],inactive
same,Potency,[20],inactive
COC1(C[S@@](=O)c2ccccc2)CCN(CCc2c[nH]c3ccc(F)cc23)CC1,Potency,[1],inactive
same,Potency,[2],inactive
same,Potency,[3],inactive
same,Potency,[4],inactive
same,outcome,[5],inactive
same,Potency,[6],inactive
same,Potency,[7],inactive
same,Potency,[8],inactive
same,max response,[9],3.53%
same,max response,[10],1.71%
same,Potency,[11],inactive
same,Potency,[12],inactive
same,Potency,[13],inactive
same,Potency,[14],inactive
same,Potency,[15],inactive
same,Potency,[16],inactive
same,Potency,[17],inactive
same,Potency,[18],inactive
same,Potency,[19],inactive
same,Potency,[20],inactive
Clc1ccc([C@]23CNC[C@H]2C3)cc1Cl,Potency,[1],inactive
same,Potency,[2],inactive
same,Potency,[3],inactive
same,Potency,[4],inactive
same,outcome,[5],inactive
same,Potency,[6],inactive
same,outcome,[9],inactive
same,max response,[10],1.31%
same,Potency,[11],inactive
same,Potency,[12],inactive
same,Potency,[13],inactive
same,Potency,[14],inactive
same,Potency,[15],inactive
same,Potency,[16],inactive
same,Potency,[17],inactive
same,Potency,[18],inactive
same,Potency,[19],inactive
same,Potency,[20],inactive
CC(=O)O[C@H]1C[C@@H](C)O[C@H]2O[C@@H]3CC4CC[C@@H]5C(CC[C@]6(C)[C@@H](C7=CC(=O)OC7)CC[C@]56O)[C@@]4(C=O)C[C@H]3O[C@]21O (stereo partly specified),Potency,[1],inactive
same,Potency,[2],inactive
same,Potency,[3],inactive
same,Potency,[4],inactive
same,outcome,[5],inactive
same,Potency,[6],inactive
same,Potency,[7],inactive
same,Potency,[9],172 nM (active)
same,Potency,[11],100 nM (active)
same,Potency,[12],282 nM (active)
same,Potency,[13],562 nM (active)
same,Potency,[14],126 nM (active)
same,Potency,[15],158 nM (active)
same,Potency,[17],0.562 µM (active)
same,Potency,[18],126 nM (active)
same,Potency,[19],100 nM (active)
same,Potency,[20],100 nM (active)
O=C(C[C@@H]1NCCC[C@H]1O)Cn1cnc2ccccc2c1=O,Potency,[1],inactive
same,Potency,[2],inactive
same,Potency,[3],inactive
same,Potency,[4],inactive
same,outcome,[5],inactive
same,Potency,[6],inactive
same,Potency,[7],inactive
same,Potency,[8],inactive
same,Potency,[9],1300 nM (active)
same,Potency,[10],366 nM (active)
same,Potency,[11],631 nM (active)
same,Potency,[13],1780 nM (active)
same,Potency,[14],1410 nM (active)
same,Potency,[15],447 nM (active)
same,Potency,[17],11.2 µM (active)
same,Potency,[18],282 nM (active)
same,Potency,[19],794 nM (active)
same,Potency,[20],631 nM (active)
CC(O)(c1ccccc1)C(Cc1ccc(Cl)cc1)n1cncn1 (stereo unspecified),Potency,[1],inactive
same,Potency,[3],inactive
same,Potency,[4],inactive
same,Potency,[6],inactive
same,Potency,[7],inactive
same,Potency,[8],inactive
same,outcome,[9],inactive
same,max response,[10],1.55%
same,Potency,[11],inactive
same,Potency,[12],inactive
same,Potency,[13],inactive
same,Potency,[14],inactive
same,Potency,[15],inactive
same,Potency,[16],inactive
same,Potency,[17],inactive
same,Potency,[18],inactive
same,Potency,[19],inactive
same,Potency,[20],inactive
O=S(=O)(c1ccccc1F)N1CCOc2c(N3CCNCC3)cccc21,Potency,[1],inactive
same,Potency,[2],inactive
same,Potency,[3],inactive
same,Potency,[4],inactive
same,outcome,[5],inactive
same,Potency,[6],inactive
same,Potency,[7],inactive
same,Potency,[8],inactive
same,outcome,[9],inactive
same,max response,[10],2.22%
same,Potency,[11],inactive
same,Potency,[13],inactive
same,Potency,[14],inactive
same,Potency,[15],inactive
same,Potency,[16],inactive
same,Potency,[17],inactive
same,Potency,[18],inactive
same,Potency,[19],inactive
same,Potency,[20],inactive
